The full list was thinned out, with hits kept by preference.
GC-B act: human GC-B receptor activators, primary screen, HEK293 GC-B cells, cGMP TR-FRET, EC30 CNP. activation, % at 10 µM. 370,000 compounds, 0.11% hits. AID 1920062, 2024. Atrial natriuretic peptide receptor 2 (Homo sapiens), P20594. 0% at EC30 CNP, 100% saturating CNP;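 active means activation at 10 µM reaching about 35% in either raw or pattern-adjusted values, limit read from the data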
ALR inh: inhibitors of human ALR sulfhydryl oxidase, primary screen, biochemical, H2O2 detection, HRP-luminol luminescence, single point. purified ALR, DTT oxidation. inhibition, % (no concentration beside the values). 290,000 compounds, 3.8% hits. AID 485317, 2010;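 active means mean replicate inhibition above about 79%, with every replicate also reaching it, limit read from the data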
HDAC3 inh: HDAC3 deacetylase inhibitors, primary screen, biochemical, fluorescence, cell-free homogeneous. Histone deacetylase 3 (Homo sapiens), O15379. recombinant HDAC3, fluorogenic peptide/trypsin coupled. inhibition, % at 8.3 µM. 320,000 compounds, 0.15% hits; in the data active means inhibition above about 26%, passing the limit was not always enough
Target sequence (O15379 whole entry, looked up): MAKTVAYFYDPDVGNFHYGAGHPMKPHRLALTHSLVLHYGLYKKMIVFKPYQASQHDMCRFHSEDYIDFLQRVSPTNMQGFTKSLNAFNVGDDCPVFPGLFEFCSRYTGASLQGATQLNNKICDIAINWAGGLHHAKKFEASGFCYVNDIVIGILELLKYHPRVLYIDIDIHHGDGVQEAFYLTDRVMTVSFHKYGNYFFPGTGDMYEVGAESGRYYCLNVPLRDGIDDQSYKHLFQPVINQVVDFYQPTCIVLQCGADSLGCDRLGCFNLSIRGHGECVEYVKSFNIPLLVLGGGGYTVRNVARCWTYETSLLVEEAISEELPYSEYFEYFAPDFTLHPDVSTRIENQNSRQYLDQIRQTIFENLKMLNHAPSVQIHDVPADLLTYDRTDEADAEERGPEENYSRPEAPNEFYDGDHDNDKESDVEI
GC-A act: GC-A stimulated cGMP production enhancers – HEK293 GC-A cells, cGMP TR-FRET, EC30 ANP, primary screen. 0% at EC30 ANP, 100% saturating ANP. activation, % at 10 µM. 370,000 compounds, 0.14% hits; in the data active means activation above about 40%
* = called active by the depositor; ? = inconclusive; nt = no result given.

SMILES	GC-B act	ALR inh	HDAC3 inh	GC-A act
O=S(=O)(c1ccc(Cl)c(NC(=S)N/N=C/c2ccc(O)cc2)c1)N1CCOCC1	4	99*	0	5
NC(=O)c1c(NC(=O)COC(=O)CSc2nnc(-c3ccc(Cl)cc3)o2)sc2c1CCC2	-5	45	3	51*
Cc1ccc(NC(=S)NNC(=O)c2nn(C)c(C)c2Cl)cc1	0	90*	5	2
O[C@H](COc1cccc(F)c1)CN1CCC(C(O)(c2ccccc2)c2ccccc2)CC1	-13	nt	nt	-16
O=C(CSCc1nc2c(nnn2Cc2ccc(F)cc2)c(=O)[nH]1)Nc1cccc(C(F)(F)F)c1	2	96*	9	-2
CCOc1ccc(NC(=O)CN(C)S(=O)(=O)c2cccc3cccnc23)cc1	0	-10	-6	0
Cc1ccc(NC(=O)CSc2nc(N)c(-c3ccccc3)c(=O)[nH]2)cc1Cl	-4	98*	0	-1
COc1ccc(C(=O)/C=C/Sc2nc3ccccc3o2)cc1	4	47	5	35
Cc1ccc(C(C)C)c(OCc2ccc(C(=O)N/N=C/c3ccc(O)c(O)c3)cc2)c1	-2	97*	-8	-16
COC(=O)/C(=N\Nc1ccc(Cl)cc1)Sc1nnc(-c2ccc(OC)cc2)n1C	6	95*	1	-1
O=C(NNc1ccc(-c2csnn2)cc1)c1cc(Cl)cc(Cl)c1	0	43	11	1
Brc1ccc2nc(-c3c[nH]c4ccccc34)cn2c1	-4	nt	3	3
CCc1oc2ccccc2c1C(=O)c1cc(Br)c(O)c(Br)c1	8	98*	6	4
COC(=O)c1cc(NCc2ccc3c(c2)OCO3)ccc1N1CCOCC1	5	-1	-1	2
COc1ccc(NC(=O)CSc2nc(=O)n(CCN(C)C)c3c2CCCC3)cc1	-5	-16	-6	0
CC(=O)c1c(C)cc(C)c(CSc2nnc(-c3ccco3)o2)c1C	0	90*	1	-5
COc1cc(/C=N/NC(=O)c2nnn(-c3nonc3N)c2-c2cccs2)ccc1O	4	89*	5	3
Cc1ccc(N(C(=O)CNC(=O)c2ccco2)C(C(=O)NC2CCCCC2)c2ccncc2)c(C)c1 (centres undefined)	4	-5	4	0
Cc1ccc(C)c(CNc2ccc(S(=O)(=O)N3CCCCC3)cc2)c1	-1	2	-11	-5
O=C(N/N=C/c1ccncc1)c1cccc(N/N=C/c2ccncc2)c1	-3	96*	1	-3
CNC(=S)Nc1ccc([N+](=O)[O-])c(C)c1	0	nt	2	1
COc1ccc(C(=O)NC(=S)NNC(=O)c2ccco2)cc1	-1	100*	3	-2
COc1cc(/C=N/NC(=O)CNC(=O)c2ccc3c(c2)OCCO3)ccc1O	-3	98*	8	4
Cc1ccc(S(=O)(=O)NC2c3cccc4cccc(c34)C2Sc2nc(C)cc(C)n2)cc1 (centres undefined)	-7	-2	1	-10
O=C(COc1ccc2c(c1)OCO2)Nc1cccc(F)c1	4	nt	4	0
SMILES	GC-B act	ALR inh	HDAC3 inh	GC-A act
CN(C(=O)CSc1nc(O)cc(=O)n1C1CCCC1)c1ccccc1	1	98*	-5	0
CCOC(=O)c1nnn(-c2ccc([N+](=O)[O-])cc2[N+](=O)[O-])c1C	-3	-31	1	2
CCOC(=O)c1ccc(NC(=O)C2CCN(S(=O)(=O)c3c(C)nn(C)c3C)CC2)cc1	-2	98*	nt	1
CC(COc1ccccc1Cc1ccccc1)N1CCCCC1 (centres undefined)	nt	1	5	nt
CC1(C)CC(=O)C2=C(C1)Nc1ccccc1NC2c1nc2ccccc2[nH]1 (centres undefined)	-8	98*	1	-7
O=C(CN1C(=O)C2CC=CCC2C1=O)Nc1ccccc1N1CCCC1 (centres undefined)	-1	?	-4	-2
c1ccc(-c2nc3ccccn3c2NCc2ccc3c(c2)OCO3)cc1	-1	81*	-25	7
Cc1nnc(NC(=O)CC23CC4CC(CC(C4)C2)C3)s1	3	-8	?	4
N#C/C(=C\C=C\c1ccccc1[N+](=O)[O-])C(=O)NC1CCCCC1	nt	99*	1	nt
CCC(C)NC(=O)CS(=O)Cc1nc(-c2cccc(C)c2)oc1C (centres undefined)	1	98*	4	3
Cc1ccc(CSc2ccc(-c3ccco3)nn2)cc1	5	49	-1	-1
O=C(c1cccc(F)c1)n1nnc2ccccc21	6	nt	0	0
COC(=O)C1=C(C)N(CCc2c[nH]c3ccc(OC)cc23)C(=O)C1	-2	nt	nt	-1
CC(=C\c1ccccc1)/C=C1/SC(=O)N(CCCC(=O)Nc2ccc(C(=O)O)cc2)C1=O	2	97*	5	1
Cc1ccc(NC(=O)CSc2nc(=O)n(CCN(C)C)c3c2CCCC3)cc1Cl	-7	98*	1	0
NC1=NC[C@H](Cc2ccc(O)cc2)N1CCCCC1CCCCC1	4	76*	8	2
Cc1ccccc1-c1csc(N)n1	1	nt	nt	4
COC(=O)[C@]12C[C@H](CC(=O)N3CCN(C(=O)c4ccco4)CC3)C(=O)N(CCc3ccc(OC)c(OC)c3)C1=C[C@H](C(C)(C)C)O[C@@H]2C	-6	nt	nt	2
CCOc1ccc(C(Nc2ccc(C)cc2)P2(=O)OCCC(C)O2)cc1 (centres undefined)	7	98*	3	-1
COCCNc1nnc(SCC(=O)NC(=O)c2ccccc2OC)s1	-2	0	-4	-4
COc1cc(/C=N/Nc2cc(C)nc(N)n2)ccc1O	-9	98*	6	0
C[n+]1ccc(/C=C/c2c[nH]c3ccc(F)cc23)cc1	-10	31	5	-16
COc1cc(/C=N/NC(=S)NCCN2CCOCC2)ccc1O	2	99*	10	0
CCCCc1c(O)nc(SCC(=O)Nc2ccc(C)cc2)n(-c2ccc(OC)cc2)c1=O	8	99*	0	1
N#Cc1ccc(-c2nc3ccc(Br)cn3c2Cc2ccccc2)cc1	35*	nt	nt	29
SMILES	GC-B act	ALR inh	HDAC3 inh	GC-A act
CC(C)CNC(=O)C(=O)Nc1ccc2c(c1)N(S(=O)(=O)c1cccs1)CCC2	6	-3	0	4
COc1cc(CNc2ccccc2SC)ccc1O	0	52	-3	2
COC(=O)[C@]12C[C@H](CC(=O)NCc3cccc(C(F)(F)F)c3)C(=O)N(Cc3cccc4ccccc34)C1=C[C@H](C(C)(C)C)O[C@@H]2C	0	nt	nt	-4
CCN(CC)CCn1c2c(c(SCC(=O)Nc3cc(C)cc(C)c3)nc1=O)CCC2	-8	3	4	-5
Cc1ccc(C(=O)NCCNC(=O)COc2ccc(C)c(C)c2)cn1	0	0	0	-1
O=C(c1ccc(Cl)cc1)C(CN1CCCCC1)c1ccccc1 (centres undefined)	-16	97*	-5	-61
